The panel holds about 79,000 compounds, 15% with a hit somewhere; the sample as a whole holds those more often. Activity calls are given as the source filed them. No stated cut-off is given here; in the data, active means growth inhibition above about 70%; inactive means the rest.
What was measured:
[1] = NCI Yeast Anticancer Drug Screen. Data for the rad50 strain (AID 155);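 further: 0% = growth of vehicle-only cultures of the same strain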; conditions: S. cerevisiae rad50 strain growth inhibition, active compounds read high
Outline: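 DNA repair mutant yeast, compound exposure, growth read-out; inhibition is taken relative to vehicle.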

[2] = NCI Yeast Anticancer Drug Screen. Data for the mec2-1 strain (AID 157); conditions: S. cerevisiae mec2-1 strain, active compounds read high
Outline: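 Each compound was tested on mec2-1 yeast, a strain altered in DNA damage repair or cell cycle control. Growth inhibition is reported relative to vehicle.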

[3] = NCI Yeast Anticancer Drug Screen. Data for the sgs1 mgt1 strain (AID 161);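 further: 0% = growth of cultures given vehicle only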; conditions: S. cerevisiae sgs1 mgt1 strain, active compounds read high
Outline: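 Genetically altered yeast, compound exposure, growth inhibition relative to vehicle.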

[4] = NCI Yeast Anticancer Drug Screen. Data for the cln2 rad14 strain (AID 165);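 further: 0% = growth equal to vehicle treated cultures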; conditions: S. cerevisiae cln2 rad14 strain, active compounds read high
Outline: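 Test compounds were added to cln2 rad14 yeast cultures; inhibition of growth was then determined by comparison with vehicle treatment.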

[5] = NCI Yeast Anticancer Drug Screen. Data for the bub3 strain (AID 167); conditions: S. cerevisiae bub3 mutant strain, active compounds read high
Outline: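 In this screen, a yeast mutant lacking normal mitotic checkpoint function is challenged with compound. Relative growth versus vehicle gives the inhibition value.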

[6] = NCI Yeast Anticancer Drug Screen. Data for the mlh1 rad18 strain (AID 175); conditions: S. cerevisiae mlh1 rad18 strain growth inhibition, active compounds read high
Outline: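 Inhibition values reflect reduced growth of mutant yeast versus vehicle-treated controls following compound exposure; the mutations affect DNA damage repair.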

[7] = at 5.0 µM (retest, dose inferred, filed as 0.5)
[8] = at 50.0 µM (retest, dose inferred, filed as 5.0)

Measured: growth inhibition

Cc1ccc([NH-])cc1C.Cc1ccc([NH-])cc1C.[Cl][Pt+2][Cl]
active: [6]; at 50.0 µM 81.5%
inactive: [1]; [7] 4% | [1]; [8] 21% | [1]; at 50.0 µM 34.2% | [2]; [7] -1% | [2]; [8] 9% | [2]; at 50.0 µM 19.8% | [3]; [7] 5% | [3]; [8] 58% | [3]; at 50.0 µM 62.5% | [4]; [7] -8% | [4]; [8] 12% | [4]; at 50.0 µM -32.4% | [5]; [7] -8% | [5]; [8] 4% | [5]; at 50.0 µM 10.8% | [6]; [7] 6% | [6]; [8] 49%

C=NCC#N
inactive: [1]; [7] 8% | [1]; [8] 8% | [1]; at 50.0 µM -12.9% | [2]; [7] -1% | [2]; [8] 2% | [2]; at 50.0 µM -1.3% | [3]; [7] 4% | [3]; [8] 8% | [3]; at 50.0 µM 25% | [4]; [7] 11% | [4]; [8] 6% | [4]; at 50.0 µM 67.3% | [5]; [7] 4% | [5]; [8] -2% | [5]; at 50.0 µM 5.25% | [6]; [7] 3% | [6]; [8] 3% | [6]; at 50.0 µM 26.9%

[O-][n+]1ccccc1S
active: [1]; [7] 99% | [1]; [8] 99% | [1]; at 50.0 µM 99.4% | [2]; [7] 100% | [2]; [8] 100% | [2]; at 50.0 µM 99.7% | [3]; [7] 100% | [3]; [8] 99% | [3]; at 50.0 µM 99.7% | [4]; [7] 99% | [4]; [8] 99% | [4]; at 50.0 µM 99.2% | [5]; [7] 99% | [5]; [8] 99% | [5]; at 50.0 µM 99.3% | [6]; [7] 99% | [6]; [8] 99% | [6]; at 50.0 µM 99.5%

O=[N+]([O-])c1cc[n+]([O-])c2ccccc12
inactive: [2]; at 50.0 µM 53.9% | [3]; at 50.0 µM 54.9% | [5]; at 50.0 µM 49.5%
active: [1]; [7] 99% | [1]; [8] 98% | [1]; at 50.0 µM 99.2% | [2]; [7] 100% | [2]; [8] 99% | [3]; [7] 99% | [3]; [8] 99% | [4]; [7] 100% | [4]; [8] 100% | [4]; at 50.0 µM 99.3% | [5]; [7] 98% | [5]; [8] 99% | [6]; [7] 99% | [6]; [8] 99% | [6]; at 50.0 µM 98%

CC1Oc2cc3c(-c4c(O)cc(O)c5c(O)c6c(cc45)OC(C)C(C)C6=O)c(O)cc(O)c3c(O)c2C(=O)C1C (configuration not stated)
inactive: [1]; [7] 8% | [2]; [7] -10% | [3]; [7] -2% | [4]; [7] 30% | [4]; [8] 69% | [5]; [7] -8% | [6]; [7] 10%
active: [1]; [8] 85% | [1]; at 50.0 µM 83.1% | [2]; [8] 83% | [2]; at 50.0 µM 84.2% | [3]; [8] 86% | [3]; at 50.0 µM 83% | [4]; at 50.0 µM 82.8% | [5]; [8] 81% | [5]; at 50.0 µM 81.2% | [6]; [8] 84% | [6]; at 50.0 µM 84.2%

O=c1[nH]c2ccccc2n1C1CCN(CCCC(c2ccc(F)cc2)c2ccc(F)cc2)CC1
inactive: [1]; [7] -10% | [1]; [8] 34% | [1]; at 50.0 µM -14.8% | [2]; [7] 12% | [2]; [8] 11% | [2]; at 50.0 µM -11.4% | [3]; [7] 4% | [3]; at 50.0 µM 48.7% | [4]; [7] -7% | [4]; [8] -4% | [4]; at 50.0 µM -24% | [5]; [7] -2% | [5]; [8] 10% | [6]; [7] 14% | [6]; at 50.0 µM 63.8%
active: [3]; [8] 83% | [5]; at 50.0 µM 72.9% | [6]; [8] 92%

CC12C(=O)C=CCC1=CCC1C2CCC2(O)C(=O)OC3(C)C4CC5(C)C(COC16OC23C5C6=O)C(=O)O4 (configuration not stated)
inactive: [1]; [7] 11% | [1]; [8] 51% | [2]; [7] 24% | [2]; [8] 35% | [2]; at 50.0 µM 55.7% | [3]; [7] 19% | [3]; [8] 31% | [3]; at 50.0 µM 54.4% | [4]; [7] 3% | [4]; [8] 18% | [4]; at 50.0 µM 30.4% | [5]; [7] 14% | [5]; [8] 56% | [5]; at 50.0 µM 69.6% | [6]; [7] 32% | [6]; [8] 64% | [6]; at 50.0 µM 62.5%
active: [1]; at 50.0 µM 78.8%

CC1=C[C@H]2O[C@H]3C[C@H]4OC(=O)/C=C\C=C\C(=O)OCC[C@@H](C)[C@H](O)C(=O)OC[C@@]2(CC1)[C@@]4(C)[C@]31CO1
active: [1]; [7] 99% | [1]; [8] 99% | [1]; at 50.0 µM 92% | [2]; [7] 100% | [2]; [8] 99% | [2]; at 50.0 µM 92.9% | [3]; [7] 100% | [3]; [8] 99% | [3]; at 50.0 µM 92.8% | [4]; [7] 98% | [4]; [8] 98% | [4]; at 50.0 µM 90.3% | [5]; [7] 100% | [5]; [8] 98% | [5]; at 50.0 µM 92% | [6]; [7] 98% | [6]; [8] 98% | [6]; at 50.0 µM 92%

COc1ccc2c(c1)CCC(N1CCCC(=O)C1)C2 (configuration not stated)
active: [5]; at 50.0 µM 89.1%
inactive: [1]; [7] 9% | [1]; [8] 11% | [1]; at 50.0 µM 23.1% | [2]; [7] 8% | [2]; [8] 17% | [2]; at 50.0 µM 24.4% | [3]; [7] 8% | [3]; [8] 26% | [3]; at 50.0 µM 66% | [4]; [7] 11% | [4]; [8] 38% | [4]; at 50.0 µM 17.4% | [5]; [7] 4% | [5]; [8] 31% | [6]; [7] 9% | [6]; [8] 29% | [6]; at 50.0 µM 25.1%
